A selection: hits, their analogues and other compounds. The true share with any hit is near 3.5%.
Pf apPOL block – Pf-apPOL inhibitors, biochemical, fluorescence | Recombinant Pf-apPOL, molecular beacon fluorescence, 1.5 h | inhibition, % at 10 µM | 210,000 tested, 0.25% active | AID 1794808, 2022
mHTT CaM bind – mutant huntingtin-calmodulin interaction inhibitors – biochemical, AlphaScreen, primary screen; P42858; AlphaScreen His-mHTT/GST-CaM binding, luminescence; inhibition, % at 15 µM; 190,000 tested, 3.6% active; AID 1671202, 2021;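 note: 0% = both proteins with DMSO and 100% = one protein alone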
Starred values were filed as active, the others as inactive; i = inactive; . = no result shown; ! = a repeat was not active. Cut-off read from the data, not from the text of the source: active = inhibition above about 50%; inactive = the rest.

SMILES	Pf apPOL block	mHTT CaM bind
COc1ccc(OC)c(NC(=O)c2c(N)sc3c2CCC3)c1	-10	41
CCN(CC)C(=NS(=O)(=O)c1cc(C)ccc1C)c1ccccc1	3	6
Cc1cccc(-n2cnc3cc(C(=O)N4CCc5ccccc54)ccc32)c1	28	67*
O=C(Cc1cccs1)NCCOc1ccc2nnc(-c3ccc(F)cc3)n2n1	3	-4
CC1=NN(c2ccccc2)C(=O)/C1=C/c1ccc(Oc2ccc([N+](=O)[O-])cc2[N+](=O)[O-])cc1	0	52*
COc1cc(OC)c2c(-c3ccccc3)cc(=O)oc2c1C(CC(=O)N1CCCC1)c1ccc(N(C)C)cc1 (stereo not given)	-9	90*
O=C1c2cccnc2C(=O)N1Cc1ccc(Cl)cc1	-5	14
O=c1[nH]c2ccc(Cl)cc2c(-c2ccccc2)c1Sc1ncn[nH]1	-4	5
O=[N+]([O-])c1ccc(C=NC2=NN(c3ccccc3)CC2)cc1	3	59*
Cc1cccc(Nc2ccc(NCCNC(=O)c3ccccc3C(F)(F)F)nn2)n1	-8	1
COc1ccc(/C=C(\C#N)c2nn(CCO)c(N)c2C#N)c(OC)c1	-1	-1
CCCC1CCC2(CC1)CC[C@@H]2OC(=S)Nc1ccc(Br)cc1 (stereo not given in full)	-5	-26
Cn1c(N2CCCC(C(=O)NCc3cccc(Cl)c3)C2)cc(=O)n(C)c1=O (stereo not given)	-3	-8
Cc1cc(C)c(S(=O)(=O)N=C2C=CC(=O)c3ccccc32)c(C)c1	0	66*
CCn1cc(CN2CCC(C(=O)NCc3ccc(N(C)C)cc3)CC2)c2cc(OC)ccc21	-2	56*
CS(=O)(=O)N1CC(C(=O)Nc2ccc3c(c2)OCCO3)C2(CCCCC2)C1 (stereo not given)	5	12
COc1cc(NC(=O)C(=NC2CCCCC2)c2ccccc2NC(C)=O)cc(OC)c1OC	-1	25
O=C(c1ccoc1)N1CCC(n2c(-c3ccco3)nc3cccnc32)C1 (stereo not given)	-4	3
CCN1Cc2nnn(Cc3ccccc3)c2-c2cc(F)ccc2S1(=O)=O	-3	94*
COCCc1nc(C2CCCN(Cc3cccs3)C2)n[nH]1 (stereo not given)	-2	-2
Cc1cc(N2CCOCC2)nc2ccc(NC(=O)/C=C/c3ccccc3Cl)cc12	-3	38
Cc1ccc(Cl)cc1N1CCN(c2ncnc3c2nc2n3CCCCC2)CC1	-5	99*
COc1cc(C=C2SC(=S)N(c3ccc(O)c(C(=O)O)c3)C2=O)ccc1O	6	54*
CCN1C(=O)/C(=C\c2nc3ccccc3c(=O)n2CC)c2ccccc21	-8	100*
Cc1ccc(CNc2nc3ccncc3n(C(C)C)c2=O)cc1	-14	0
SMILES	Pf apPOL block	mHTT CaM bind
CCCCC(=O)Nc1ccc(N)cc1OC	2	12
Cc1cc(C)n2nc(SCc3ccc(F)cc3Cl)nc2n1	-9	52*
NC(=O)c1ccccc1NC(=O)c1ccc(Cl)c(Cl)c1	0	-6
COc1c(C(=O)N2CCN(c3ccccc3)CC2)sc2ccc(F)cc12	1	60*
CCOc1ccccc1C(=O)NCCSc1c(C)[nH]c2ccccc12	-6	71*
CCc1ccc(C(C)NC(=O)c2ccccn2)cc1 (stereo not given)	-11	-1
C[C@H](c1ccccc1)N1C[C@H](COCc2ccccc2)Oc2cc(N3CC[C@H](O)C3)ccc2S1(=O)=O	-4	72*
COc1ccc(C2=NN(C(=O)CCCC(=O)O)C(c3ccccc3OC)C2)cc1OC (stereo not given)	-12	7
O=c1cc(O)c2sc3nc4c(cc3c2[nH]1)CCCCC4	.	-5
CCOCCCNC(=O)c1c[nH]c2ccc(S(=O)(=O)N(C)c3ccc(Cl)cc3)cc2c1=O	-11	24
COCCNC(=O)C1(C)CCC(=O)N1Cc1ccc(C)cc1 (stereo not given)	5	-2
COc1ccc2[nH]cc(CCN3CC(C(=O)Nc4ccc(C)c(Cl)c4)CC3=O)c2c1 (stereo not given)	5	75*
CC12CC(NC(=O)N1c1ccc(Cl)cc1)c1cc([N+](=O)[O-])ccc1O2 (stereo not given)	-1	4
Cc1cc(O)c(C2OC(=O)c3ccccc32)c(=O)[nH]1 (stereo not given)	-8	-1
O=C1NCCc2c1[nH]c1ccc(C#Cc3ccccc3)cc21	-31	97*
O=S(=O)(C1CC1)N1CCCC2(C1)Nc1ccccc1NC2=NCc1ccccc1 (stereo not given)	-5	62*
CCN1c2cc(C)ccc2-n2cccc2C12CCN(C(=O)c1ccccc1OC)CC2	-4	9
Cc1cc2c3c(c1)C(C)CC(C)(C)N3C(=O)C2=O (stereo not given)	0	17
COc1ccccc1NC(=O)c1ccc(F)cc1	-2	-6
O=S(=O)(Nc1cccc2cccnc12)c1ccccc1	-19	74*
Fc1ccc(NC(=S)N2CCN(C(=S)Nc3ccc(F)cc3)CC2)cc1	.	-7
CCOc1ccc(Nc2nc(-c3sc(NC(C)=O)nc3C)cs2)cc1	8	64*
O=C(Nc1ccc(Cl)c(Cl)c1)N1CCCN(Cc2ccccc2)C1	16	95*
CCOc1ccc(CNS(=O)(=O)c2ccc3[nH]c4c(c3c2)CCCCC4)cc1	-1	55*
COc1ccc(C2=C/C(=C\c3ccco3)C(=O)O2)cc1	-8	14
SMILES	Pf apPOL block	mHTT CaM bind
COc1ccc(S(N)(=O)=O)cc1	-4	-2
COc1cc(S(=O)(=O)n2nnc3ccccc32)ccc1Cl	-9	88*!
COc1ccc(C2C(=O)N(C3CCC(C)CC3)CC(=O)N2Cc2ccccc2Cl)cc1OC (stereo not given)	-8	15
O=C1CCN(CCc2ccccc2)CCN1[C@H](CSc1ccc(Br)cc1)Cc1ccccc1	-3	75*!
O=C(Nc1nc2c(s1)COCC2)c1ccc(OC(F)(F)F)cc1	-18	-7
CCCCOc1ccc(NC(=O)N2CC(c3nc(C)no3)C2)cc1	-11	-13
Cc1c(C)c(/C=N/O)c(C)c(C)c1/C=N/O	.	i
CN(C)C(=O)c1ccc(-c2cccs2)nc1	-4	-8
C=CCc1cccc(C=Nc2ccc(Br)cc2)c1O	-3	1
Cc1cccc(C)c1NC(=O)c1cc(S(=O)(=O)NCc2ccc(F)cc2)ccc1F	38	10
COc1ccc(-c2csc(Nc3ccc(N(C)C)cc3)n2)cc1	6	89*
COc1ccc(C)cc1NC(=O)N1CCC2(CC1)Nc1ccccc1-n1cccc12	2	36
CC1(C)C(C=C(Cl)Cl)C1C(=O)Nc1ccc(S(=O)(=O)Nc2ncccn2)cc1 (stereo not given)	-2	11
Cc1cc(NC(=O)CN2C(=O)CC(c3ccccc3)=Nc3cccnc32)ccc1F	4	-4
O=C(NC1CC1)c1ccc(=O)[nH]c1	.	0
O=C(Cc1noc2ccccc12)Nc1cccc(-c2ccc(N3CCCC3)nn2)c1	-29	67*
Cc1cc2c(c(C)c1Br)C(c1ccc3c(c1)OCO3)CC(=O)O2 (stereo not given)	-2	1
CCOC(=O)c1cnc2nc(C)ccc2c1Nc1cccc(Cl)c1	-13	63*
N=C1S/C(=C\c2ccc(-c3ccc4c(c3)COC4=O)o2)C(=O)N1c1nccs1	-7	41
O=C(CCC(=O)N1CC2CCCN2c2ccccc21)N1CCOCC1 (stereo not given)	-1	19
CC1CN(C(=O)c2cc(Cl)ccc2F)CC1c1nc(-c2ccncc2)no1 (stereo not given)	-7	0

Bioassay records deposited in PubChem by University of Kansas High Throughput Screening Laboratory.
